Assay results: PubChem BioAssay (NCI)
This is part of a sample that, as a whole, favours compounds with a hit. Of some 83,000 tested, about 20% had one in any assay.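 Step 1: grow cells in 96-well plates. Step 2: add test compound at a single concentration. Step 3: incubate 48 h. Step 4: record percent growth.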 A number with no mark means an inactive call. Activity calls are given as the source filed them. How the source made its calls: active means growth percent below 10; inactive means the rest.

How the values were obtained:
Assay in all cases: NCI-60 one-dose screen, 48 h (100 = growth as untreated, 0 = no growth, -100 = all killed)
Details in all cases: 10 µM unless noted
NCI-H23 lung = tested on: NCI-H23 lung
NCI-H226 lung = tested on: NCI-H226 lung
NCI-H322M lung = tested on: NCI-H322M lung
HOP-62 NSCLC = tested on: HOP-62 NSCLC
NCI-H460 lung = tested on: NCI-H460 lung
HOP-92 NSCLC = tested on: HOP-92 NSCLC
NCI-H522 lung = tested on: NCI-H522 lung
A549/ATCC NSCLC = tested on: A549/ATCC NSCLC
786-0 renal = tested on: 786-0 renal
COLO 205 colon = tested on: COLO 205 colon

SMILES	growth (NCI-H23 lung)	growth (NCI-H226 lung)	growth (NCI-H322M lung)	growth (HOP-62 NSCLC)	growth (NCI-H460 lung)	growth (HOP-92 NSCLC)	growth (NCI-H522 lung)	growth (A549/ATCC NSCLC)	growth (786-0 renal)	growth (COLO 205 colon)
O=c1ccc2ccc(OCCN3CCCCC3)cc2o1	98.4%	103%	97%	84.5%	108%	-17.3% (active)	86.6%	98%	99.5%	98.5%
O=C(Nc1ncc(Cc2ccccc2)s1)c1sc2ccccc2c1Cl	40.8%	65%	43.4%	25%	8.39% (active)	76.7%	-2.01% (active)	26.6%	43.2%	16.8%
CCOC(=O)NC(=S)n1oc(=O)c2ccccc21	97.7%	102%	98.8%	99.4%	101%	86.2%	99.3%	103%	111%	103%
O=C(CN1C(=O)S/C(=C\C(Cl)=C\c2ccccc2)C1=O)NC1CCS(=O)(=O)C1 (stereo not given)	74.3%	77.3%	95.7%	99.7%	94.2%	80.4%	34.2%	94.3%	78.7%	59%
NS(=O)(=O)c1ccc(C(=O)NN2C(=O)c3ccccc3C2=O)cc1	105%	111%	110%	108%	112%	107%	99.5%	110%	105%	108%
O=C1NC(=O)C(c2coc3cc(Br)ccc23)=C1c1c[nH]c2ccccc12	77.5%	67.2%	77.7%	38.9%	19.5%	70.4%	51.1%	33.5%	69.5%	35.1%
CSc1ccc(N2C(=N)C(=S)N(c3ccc(C)cc3)C2=O)cc1	98.3%	96.3%	99%	86.2%	102%	90%	80.5%	87.6%	91.5%	98%
O=C(/C=C/C12c3ccccc3C(c3ccccc31)C1C(=O)NC(=O)C12)c1ccc(I)cc1 (stereo not given)	59.3%	88.8%	65.1%	69.3%	44.8%	63.7%	55%	71.9%	64.6%	78.8%
Cc1c(C(C)(C)O)cn2ncnc(Oc3ccc(NC(=O)Nc4ccc(Cl)c(C(F)(F)F)c4)c(F)c3)c12	30.6%	62.6%	92.1%	101%	25.9%	36.4%	39.9%	41.2%	64.8%	72.8%
COc1cc(C[C@H]2COc3cc(O)cc(O)c3C2=O)ccc1O	49.8%	101%	69.7%	35.4%	18.6%	30.9%	17.2%	46%	25.6%	106%
Cc1cc(C(=O)CCCC(=O)c2cc(C)c(O)c(C)c2)cc(C)c1O	99.8%	85%	114%	98.9%	112%	82.9%	91.1%	104%	93.9%	-53.1% (active)
O=S(=O)(Nc1cc(Sc2nc3ccccc3s2)c(O)c2ccccc12)c1ccc2ccccc2c1	76.3%	94.1%	94.9%	102%	99.7%	109%	83%	99.9%	111%	101%
CN1C(=O)/C(=C/c2ccc(C(=O)Nc3ncc(Cc4cc(Cl)ccc4Cl)s3)cc2)SC1=S	67.6%	68.5%	76.7%	72.4%	73.7%	50.2%	62.5%	73.3%	87.9%	89.2%
Cc1ccc(C)c2c1sc1nc(N3CCOCC3)c(C#N)c(=O)n12	76.1%	89.6%	107%	94.2%	94.9%	71.7%	94.8%	98.4%	104%	104%
Cn1cc(-c2nonc2-c2c[nH]c3ccccc23)c2cc(Br)ccc21	52.9%	75.5%	53.2%	25.2%	14.9%	63.4%	7.04% (active)	27.9%	50.6%	15%
